# Compound activity as filed in PubChem.
# Only a selection was taken, and hits are over-represented in it overall.
# TTR transcr act: increases transthyretin transcription; SH-SY5Y TTR promoter Gaussia luciferase, luminescence; 100% = recombinant luciferase protein wells; activation, % at 16.7 µM; actives 1.3% (n = 92,000); AID 1117267;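 active = activation above the mean of all tested compounds plus 3 SD, cut at about 9.5% in these data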;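 also: cells exposed to compounds for one day before reading; 0% = median of all test compound wells on the plate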
# HuH7 TTR inh: decreases TTR transcription in HuH7 cells in activator counter-screen | shares compounds with TTR transcr act | HuH7 TTR promoter-Gaussia luciferase reporter, luminescence | inhibition, % at 16.7 µM | actives 4% (n = 1,100) | AID 1117279;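 active = average inhibition above the solvent-only control wells' mean plus 3 SD, cut at about 15% in these data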;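 also: 0% = cells with DMSO only and 100% = cells with inhibitor control FD; inhibitors lower well luminescence so higher value means more inhibition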
# TTR up confirm: confirmation of human transthyretin transcription activators; shares compounds with TTR transcr act; SHSY5Y TTR promoter Gaussia luciferase, luminescence; 100% = purified Lucia enzyme wells, no cells; activation, % at 16.7 µM; 1,100 tested, under 10 active; AID 1117280;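 active = mean activation above a set limit taken from the earlier primary screen, cut at about 11% in these data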;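 also: 0% = DMSO-treated cells and 100% = recombinant Lucia luciferase without cells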
# Numbers without * were called inactive.
SMILES,TTR transcr act,others
CC(C)(C)c1cc(C(=O)CCN2CCOCC2)cc(C(C)(C)C)c1O,-4,
CCOc1ccccc1NC(=O)CN(C)S(=O)(=O)c1ccc2[nH]c(=O)oc2c1,12*,HuH7 TTR inh=-21;TTR up confirm=0
O=C(N[C@@H]1CCCc2c1cnn2-c1ccc(F)cc1F)c1ccccn1,4,
COC(=O)[C@]12C[C@H](CC(=O)NCCCCc3ccccc3)C(=O)N(Cc3ccc(Cl)cc3Cl)C1=C[C@H](C(C)C)O[C@@H]2C1CC1,2,
COc1ccc(CNCc2cc(Cl)ccc2O)cc1,10*,HuH7 TTR inh=3;TTR up confirm=0
O=C1CN(C(=O)c2ccccn2)c2ccccc2N1,0,
COc1ccc(N2CCN(C(=O)c3ccc4c(c3)OCO4)CC2)cc1,21*,HuH7 TTR inh=-13;TTR up confirm=1
O=C(NC(c1ccc(-c2ccccc2)cc1)c1cnccn1)C1CCN(CCOc2ccc(F)cc2)CC1 (centres undefined),-4,
C[C@@H](N)C(=O)Nc1ccc(Cl)cc1C(=O)c1ccc[nH]1,0,
O=C(COc1ccc(Cl)cc1)NCc1nnc(SCC(=O)NCc2ccc3c(c2)OCO3)o1,-1,
Cc1ccc2cccc(OCC(=O)N(C)CC(=O)Nc3ccc(F)cc3)c2n1,4,
O=C(c1ccco1)N1CCN(C(=O)C2CC2)CC1,-1,
CC(C)C[C@H](NC1(C(=O)NC2CCCCC2)CCN(C(=O)OC(C)(C)C)CC1)C(=O)NCCc1c[nH]c2ccccc12,7,
O=S1(=O)CCOC[C@H](Cc2ccccc2)N1Cc1ccc(F)cc1,6,
COc1ccc(CNC(=O)CN(Cc2ccc(Cl)cc2)S(=O)(=O)c2ccccc2)cc1,1,
COC(=O)[C@]12C[C@H](CC(=O)NCCC(C)C)C(=O)N(Cc3ccc(Cl)cc3Cl)C1=C[C@H](C1CCCC1)O[C@@H]2C,0,
CN=C1S/C(=C/c2cc(C)n(-c3ccc(Cl)cc3F)c2C)C(=O)N1C,0,
O=C(NC(=S)N1CCN(c2ccc(F)cc2)CC1)C12CC3CC(CC(C3)C1)C2,18*,HuH7 TTR inh=6;TTR up confirm=5
O=C(NC(=O)N1CCCC1)c1csnn1,2,
Cc1ccc(NC(=O)CN(C)C(=O)COc2c(Cl)cc(Cl)c3ccc(C)nc23)cc1,13*,HuH7 TTR inh=-42;TTR up confirm=0
O=S1(=O)CCOC[C@H](Cc2ccccc2)N1Cc1cccc(F)c1,0,
O=C(O)CSCC(=O)N1CCCCC1,-1,
COC1=C(Nc2ccc(OC)cc2)C(=O)C(OC)=C(Nc2ccc(OC)cc2)C1=O,1,
COCCNC(=O)CN(CC1CCCO1)C(=O)CCC(=O)Nc1ccccn1 (centres undefined),16*,HuH7 TTR inh=-4;TTR up confirm=0
Cc1cnc(NC(=O)CSc2nnc(-c3ccccc3)o2)s1,-2,
SMILES,TTR transcr act,others
O=S1(=O)CCOC[C@H](c2ccccc2)N1Cc1cccc(F)c1,13*,HuH7 TTR inh=0;TTR up confirm=0
CCOc1ccc(CCNC(=O)c2c(C)nn(-c3ccccc3)c2Cl)cc1OCC,12*,HuH7 TTR inh=-16;TTR up confirm=0
COc1cc(-c2cc(C(=O)O)c3cc4c(cc3n2)OCCO4)cc(OC)c1OC,2,
CCNC(=O)Cc1ccc(Br)cc1,3,
CC(C)C[C@H]1CN=C(Nc2ccccc2)N1CC(C)C,-1,
CCOC(=O)[C@H]1[C@H]2COc3ccc(C)cc3[C@@H]2N2C(=O)c3cc(OC)c(OC)cc3NC(=O)[C@@]12C,1,
COc1cc(C(=O)N2CCN(C(=O)c3ccco3)CC2)cc(OC)c1OC,-3,
Cc1ccc2c(c1)nnn2C1CCN(CC(=O)N(c2ccccc2)c2ccccc2)CC1,-2,
Brc1ccc(-c2c(-c3ccsc3)sc3ccccc23)cn1,-1,
CCCc1ccc2c(C)cccc2n1,0,
COC(=O)[C@]12C[C@H](CC(=O)NCc3ccc(C)o3)C(=O)N(Cc3ccc(Cl)cc3Cl)C1=C[C@H](C(C)C)O[C@@H]2C1CC1,-1,
CN(C)S(=O)(=O)c1ccc2nc(COCc3nc4ccc(S(=O)(=O)N(C)C)cc4[nH]3)[nH]c2c1,0,
O=C(NC1CCCCN(Cc2ccc(Cl)cc2)C1=O)C(c1ccccc1)c1ccccc1 (centres undefined),0,
COc1ccc(C(=O)C2CCN(c3ncnc4sccc34)CC2)cc1,-4,
COC(=O)c1ccc(NC(=O)c2cccnc2)cc1,0,
COC(=O)[C@]12C[C@H](CC(=O)NCCc3ccccc3OC)C(=O)N(CCc3ccc(OC)c(OC)c3)C1=C[C@H](C(C)C)O[C@@H]2C1CC1,-2,
O=C(CSc1nc2ccccc2c(=O)[nH]1)NC1CCCCC1,0,
OCC1OC(n2cnc3c(/C=C(\O)c4ccccc4)ncnc32)C(O)C1O (centres undefined),-1,
COC(=O)[C@]12C[C@H](CC(=O)NCc3ccc(OC)c(OC)c3)C(=O)N(Cc3ccc(Cl)cc3Cl)C1=C[C@H](COCc1ccccc1)O[C@@H]2C,-1,
COc1cc2ncnc(NCc3ccccc3)c2cc1OC,-3,
O=C(CCC1=NS(=O)(=O)c2ccccc2N1)NC1CCCCCCC1,-1,
COc1ccc(CN2C(=O)CN(S(C)(=O)=O)CC2(C)c2nnnn2C2CCCCC2)cc1 (centres undefined),1,
C#CCNC(=O)C[C@@H]1C[C@]2(C(=O)OCC)CCC3=C2N(CCC3)C1=O,-2,
CCCC1CCC2(CC1)CCC2OC(=S)Nc1ccccc1C(F)(F)F (centres undefined),0,
COc1ccc(S(=O)(=O)N2CCOC2CNC(=O)C(=O)NCc2ccccc2OC)cc1 (centres undefined),-1,
SMILES,TTR transcr act,others
CNC(=S)N/N=C/c1c(C(=O)OC)cnn1-c1ccc(Cl)cc1,-1,
O=C(NCCc1ccccc1)OCc1cn(Cc2ccc(F)cc2)nn1,-1,
COC(=O)C1CN(Cc2ccccc2)CCS(=O)(=O)N1Cc1cccc(Cl)c1 (centres undefined),2,
CCCNC(=O)c1ccc(N2CCC3(CC2)CC(c2ccccc2)=NO3)c(NC(=O)c2ccco2)c1,19*,HuH7 TTR inh=19*;TTR up confirm=-2
COC(CNC(=O)[C@H](Cc1ccccc1)NC1(C(=O)NC2CCCCC2)CCC1)OC,1,
CS(=O)(=O)N1C[C@]2(c3ccccc3)CC1Cc1ccccc12,-1,
Cc1ccc(-c2n[nH]c(=S)n2/N=C/c2ccncc2)cc1,10.0*,HuH7 TTR inh=6;TTR up confirm=0
CC(C)=CCN1CCN(Cc2ccoc2)CC1CCO (centres undefined),-2,
COc1ccc(OC)c(N=C(C)C2=C(O)COC2=O)c1,0,
Cc1cc(C)c(C(N)=O)c(Nc2ccc3c(c2)OCCO3)n1,10*,HuH7 TTR inh=-11;TTR up confirm=0
O=C1c2ccccc2C(=O)N1c1nccs1,0,
Cc1cc(C)nc(SCC(=O)N/N=C/C=C/c2ccccc2)n1,14*,HuH7 TTR inh=-12;TTR up confirm=0
FC(F)(F)Oc1cccc(Cn2ccc3ccc(-c4ccc5ccn(Cc6cccc(OC(F)(F)F)c6)c5c4)cc32)c1,0,
COC(=O)C1=C(N)Oc2cc(C)n(Cc3cccnc3)c(=O)c2C1c1ccc(OC)c(OC)c1 (centres undefined),18*,HuH7 TTR inh=-9;TTR up confirm=0
O=C(C1CCN(c2nc(-c3ccc(Br)cc3)cs2)CC1)N1CCNCC1,2,
